GC-A act: GC-A stimulated cGMP production enhancers – HEK293 GC-A cells, cGMP TR-FRET, EC30 ANP, primary screen. Atrial natriuretic peptide receptor 1 (Homo sapiens), P16066. 0% at EC30 ANP, 100% saturating ANP. activation, % at 10 µM. hit rate 0.14% among 370,000; in the data active = activation above about 40%
NadD block: inhibitors of S. aureus NadD, primary screen, biochemical, colorimetric, uHTS; Nicotinate-nucleotide adenylyltransferase NadD (Staphylococcus aureus N315); purified NadD enzyme, colorimetric absorbance read-out; inhibition, % at 20 µM; hit rate 0.78% among 360,000; AID 602399, 2012; in the data active = inhibition above about 26%
Neddylation inh: inhibitors of cullin neddylation, primary screen, biochemical, TR-FRET, uHTS, NAE and Ubc12; inhibition, % at 25 µM; hit rate 0.58% among 360,000; AID 651699, 2012; in the data active = inhibition above about 36%
Target sequence (P61081 whole entry, looked up): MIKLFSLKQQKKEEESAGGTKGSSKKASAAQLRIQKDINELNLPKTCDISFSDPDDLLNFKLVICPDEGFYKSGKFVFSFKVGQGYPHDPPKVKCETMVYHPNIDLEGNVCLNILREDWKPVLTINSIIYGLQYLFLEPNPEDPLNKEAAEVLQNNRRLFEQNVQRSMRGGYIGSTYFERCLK
Target sequence (Q13564 whole entry, looked up): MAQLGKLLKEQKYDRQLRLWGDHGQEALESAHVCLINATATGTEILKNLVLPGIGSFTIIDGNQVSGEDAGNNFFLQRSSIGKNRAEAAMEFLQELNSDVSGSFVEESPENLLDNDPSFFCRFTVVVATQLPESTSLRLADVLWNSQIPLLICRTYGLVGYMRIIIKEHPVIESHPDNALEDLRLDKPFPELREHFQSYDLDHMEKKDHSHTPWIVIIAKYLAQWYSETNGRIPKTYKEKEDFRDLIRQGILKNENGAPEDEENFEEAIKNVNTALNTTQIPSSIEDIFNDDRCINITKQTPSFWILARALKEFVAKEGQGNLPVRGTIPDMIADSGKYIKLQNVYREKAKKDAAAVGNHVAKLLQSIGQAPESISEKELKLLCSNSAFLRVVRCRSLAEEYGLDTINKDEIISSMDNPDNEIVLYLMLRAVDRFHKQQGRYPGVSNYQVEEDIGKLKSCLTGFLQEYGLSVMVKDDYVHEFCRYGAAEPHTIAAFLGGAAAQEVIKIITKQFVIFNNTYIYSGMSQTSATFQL
GC-B act: human GC-B receptor activators, primary screen, HEK293 GC-B cells, cGMP TR-FRET, EC30 CNP | activation, % at 10 µM | hit rate 0.11% among 370,000 | Atrial natriuretic peptide receptor 2 (Homo sapiens), P20594 | 0% at EC30 CNP, 100% saturating CNP;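 active = activation at 10 µM reaching about 35% in either raw or pattern-adjusted values, limit read from the data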
NadD inh conf: inhibitors of S. aureus NadD, confirmation, biochemical, colorimetric, single concentration; shares compounds with NadD block; purified S. aureus NadD, colorimetric enzyme assay; inhibition, % at 20 µM; hit rate 13% among 2,000; in the data active = inhibition mostly above about 42%, no sharp cut-off; inactive = mostly below about 42%
An asterisk follows results filed as active. The list is not random: actives were taken first. Their share in the collection is about 1.5%.

Results for C#CCN(C[C@@H]1[C@@H](OC(=O)Nc2cccs2)[C@@H](OC(=O)Nc2cccs2)Cn2c(=O)n(CCCCCC)c(=O)n21)S(=O)(=O)c1ccc(C)cc1 ?
GC-A act: 2; NadD block: 30*; Neddylation inh: 1; GC-B act: 3; NadD inh conf: 16

What do the screens show for `Fc1ccc(-c2nc3c4ccccc4ccn3c2Cc2ccccc2C(F)(F)F)cc1`?
NadD block: 10; Neddylation inh: 19

How did CCc1cc2c(=O)[nH]c(Cc3ccccc3)nc2s1 do in these assays?
GC-A act: 4; NadD block: 2; Neddylation inh: -84; GC-B act: 10

How did O=S1(=O)CCSC[C@@H](CN2CCN(c3ccccc3)CC2)N1 do in these assays?
GC-A act: -2; GC-B act: -2

What do the screens show for `S=c1[nH]nc(-c2cc(-c3ccccc3)n[nH]2)n1/N=C/C(Br)=C/c1ccccc1`?
GC-A act: -7; NadD block: 62*; Neddylation inh: 54*; GC-B act: -7; NadD inh conf: 3

Results for CC(C)(C)OC(=O)NCc1ccc(NC(=O)c2nc[nH]c2C(=O)NCCCCCCNC(=O)c2[nH]cnc2C(=O)Nc2ccc(CNC(=O)OC(C)(C)C)cc2)cc1 ?
GC-A act: 1; NadD block: 39*; Neddylation inh: 29; GC-B act: -2; NadD inh conf: 14

How did COc1ccc2c3c(cccc13)N(C)N=C2C do in these assays?
GC-A act: 2; NadD block: 52*; Neddylation inh: -31; GC-B act: -1; NadD inh conf: 9

How did FC(F)Oc1ccc(NC(=S)NNc2ccnc3cc(Cl)ccc23)cc1 do in these assays?
GC-A act: -4; NadD block: 32*; Neddylation inh: -2; GC-B act: -4; NadD inh conf: 18

What do the screens show for `CCOc1ccc(-n2c(SCC(=O)c3ccc4ccccc4c3)nnc2-c2cccc(Cl)c2)cc1`?
GC-A act: -1; GC-B act: 4

What do the screens show for `Clc1cccc(Cc2c(-c3cccc(Br)c3)nc3ccc(Br)cn23)c1`?
GC-A act: -1; NadD block: 30*; Neddylation inh: inactive; GC-B act: 0; NadD inh conf: 44

What do the screens show for `COc1cc(Cl)nn(-c2ccccc2)c1=O`?
GC-A act: -1; NadD block: 3; Neddylation inh: -3; GC-B act: -1

What do the screens show for `CCCCNC(=O)O[C@H]1CC[C@@]23CCCN2C(=O)CCC[C@H]3C1`?
GC-A act: 1; GC-B act: -7

Results for Cc1cc2oc(=O)cc(CN3CCN(c4ccccc4)CC3)c2cc1Cl ?
GC-A act: -2; NadD block: 5; Neddylation inh: -27; GC-B act: -2

Results for COc1cc(C2C(C#N)=C(N)Oc3c2ccc2ccccc32)ccc1OCC(=O)Nc1ccc(C)cc1 (configuration not stated) ?
GC-A act: 0; NadD block: 40*; Neddylation inh: 29; GC-B act: 1; NadD inh conf: 37

What do the screens show for `O=C(c1ccc(OCCN2CCCCC2)cc1)c1c(-c2ccc(O)cc2)sc2cc(O)ccc12`?
GC-A act: -10; NadD block: 33*; Neddylation inh: -11; GC-B act: -1; NadD inh conf: -3

What do the screens show for `Cc1cc2nc(-c3ccccc3)c(Cc3cccc(Cl)c3)n2c(C)c1Br`?
GC-A act: -6; NadD block: 38*; Neddylation inh: -16; GC-B act: -2; NadD inh conf: 26

How did CCC1=NN2C(=N)/C(=C/c3cc(C)n(Cc4ccccc4)c3C)C(=O)N=C2S1 do in these assays?
GC-A act: 3; NadD block: 5; Neddylation inh: 17; GC-B act: 5

Results for Cc1noc(C)c1C(=O)Nc1nc2ccc(S(C)(=O)=O)cc2s1 ?
GC-A act: 0; NadD block: -2; Neddylation inh: 3; GC-B act: 5

How did COc1ccc(-c2n[nH]c(=S)n2-c2cc(OC)ccc2OC)cc1 do in these assays?
GC-A act: -10; NadD block: -2; Neddylation inh: -1; GC-B act: -3

What do the screens show for `CC[C@H](C)/C=C(C)/C=C/C(=O)Cc1cc(O)c(C)c(O)c1C=O`?
GC-A act: 1; NadD block: 33*; Neddylation inh: 33; GC-B act: -1; NadD inh conf: 14

Results for Cc1ccc(OCC(=O)Nc2ccc(N3CCCC3)cc2)cc1C ?
GC-A act: 0; NadD block: 32*; Neddylation inh: -3; GC-B act: -3; NadD inh conf: -8

How did CC1(C)CC2CN(Cc3ccccc3)S(=O)(=O)N2C1 (configuration not stated) do in these assays?
GC-A act: -3; GC-B act: -3

How did O=C(Nc1nnc(SCc2ccc(F)cc2)s1)C1Cc2ccccc2CN1C(=O)c1ccco1 (configuration not stated) do in these assays?
GC-A act: 1; NadD block: 60*; Neddylation inh: 0; GC-B act: -5; NadD inh conf: 52*

What do the screens show for `Cc1ccc2cc3cc(C(=O)N(CC(=O)NC4CCCC4)c4cccc(C)c4C)sc3nc2c1`?
GC-A act: -2; NadD block: 34*; Neddylation inh: 10; GC-B act: 5; NadD inh conf: 11

What do the screens show for `O=C(Nc1ccn(CCCN(CCCn2ccc(NC(=O)OCc3ccccc3)nc2=O)CCc2cc3ccccc3[nH]2)c(=O)n1)OCc1ccccc1`?
GC-A act: 11; NadD block: 70*; Neddylation inh: -12; GC-B act: -5; NadD inh conf: 55*

How did COC(=O)c1cc2c(c3c4cc(OC)ccc4n(C(=O)c4ccccc4)c13)C(=O)N(Cc1ccco1)C2 do in these assays?
GC-A act: -6; GC-B act: -9

What do the screens show for `O=C1NC[C@H](Cc2ccccc2)N(C[C@@H]2CCCN2C[C@H](Cc2ccc(O)cc2)N2C[C@H](Cc3ccccc3)N(CC3CCCCCC3)C(=O)C2=O)C1=O`?
GC-A act: 3; NadD block: 39*; Neddylation inh: 1; GC-B act: 0; NadD inh conf: 48*

How did O=C1CC(c2ccco2)Cc2nc(Nc3nc(-c4ccccc4)c4ccccc4n3)ncc21 (configuration not stated) do in these assays?
GC-A act: -5; NadD block: 57*; Neddylation inh: -4; GC-B act: -1; NadD inh conf: 32

What do the screens show for `C/C(C=NNC(=O)CSc1nnc(-c2ccccc2)n1-c1ccc(C)cc1)=C\c1ccco1`?
GC-A act: -16; GC-B act: -12
